Where “and” joins values, the source holds several entries; their conditions need not be identical. Identical values can stand only once. The source holds several records for some structures; these can differ, active in one and inactive in another. Calls of active or inactive are those of the source. Cut-off read from the data, not from the text of the source, unless noted: active = inhibition above about 80%; inactive = the rest.
Experiments:
[1] = compounds altering circadian rhythm period length – cell-based, LOPAC library, luminescence reporter (AID 2774; call rule not given here;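 note: values are relative to mean of DMSO wells on each plate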); settings: circadian reporter cells, at 7 µM, actives lie on both sides
[2] = tested on: Hepatitis C virus NS3 helicase; assay: blockers of NS3h binding to ssDNA – biochemical, fluorescence polarization, LOPAC1280 library, primary screen (AID 687035; in the data active = inhibition above about 37%); settings: Purified HCV NS3 helicase, Cy5-dT15 ssDNA binding fluorescence polarization; stronger effect = higher value; concentration not given here
[3] = compounds altering Cy5-DNA-NS3h complex signal – biochemical, LOPAC1280, artefact control for HCV NS3 helicase inhibitor project (AID 687037; call rule not given here); settings: Cy5-DNA-NS3h complex fluorescence interference counterscreen
[4] = chitosan synthesis blockers in C. neoformans – flow cytometry, Cibacron Brilliant Red staining (AID 1347148; call rule not given here;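 note: compound exposure lasted three days at 37 degrees C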); settings: Cryptococcus neoformans chitosan, stronger effect = lower value; at 10 µM unless noted
[5] = blockers of cellular phospholipid synthesis – cell-based, LOPAC library, screen 4, primary screen (AID 1347384; call rule not given here); settings: animal cells, phospholipid biosynthesis inhibition screen; at 10 µM
[6] = galactose survival enhancers in mitochondrial complex I cybrids – cell-based, galactose medium, ATP luminescence, primary screen (AID 1645843;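 active = z-score of at least 1.8 in each of two replicates, scored against plate mean and spread of sample wells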;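 note: positive z means more ATP and so rescue of galactose-driven cybrid death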); settings: complex I mutant cybrid cells, 72 h, stronger effect = higher value
[7] = growth inhibition, single agents and combos, LFS_MB_1R, cell-based, cisplatin or BGB combos, synergistic combos for chromothripsis tumors (AID 1671452); settings: LFS_MB_1R medulloblastoma cells, stronger effect = higher value;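 note: cells exposed for 96 hours before readout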
[8] = growth inhibition, single agents and combos, CRL2098, cell-based, BGB or cisplatin IC20 combos, synergistic combos for chromothripsis tumors (AID 1671454); settings: CRL2098 osteosarcoma cells, drug combinations, stronger effect = higher value;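 note: cells exposed for 96 h before readout; 0% = vehicle DMSO and 100% = killing by high DMSO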
[9] = growth inhibition, single agents and combos, HD-MB03, cell-based, BGB or cisplatin IC20 combos, synergistic combos for chromothripsis tumors (AID 1671455; in the data active = inhibition above about 83%;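 note: 0% = vehicle DMSO and 100% = high DMSO as cytotoxic control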); settings: HD-MB03 medulloblastoma cells, stronger effect = higher value
[10] = growth inhibition, single agents and combos, UWB1.289, cell-based, BGB or cisplatin combos, synergistic combos for chromothripsis tumors (AID 1671456); settings: UWB1.289 ovarian carcinoma cells, stronger effect = higher value;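 note: cells exposed to compound for four days; 0% = vehicle DMSO and 100% = killing by high DMSO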
[11] = growth inhibition, single agents and combos, LFS_MB_2R, cell-based, cisplatin combos, synergistic combos for chromothripsis tumors (AID 1671457); settings: LFS_MB_2R medulloblastoma cells, stronger effect = higher value;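 note: cells exposed to compound for four days before readout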
[12] = UWB1.289_BRCA1 ovarian cancer growth, cell-based, BGB or cisplatin combinations (AID 1671459); settings: UWB1.289 BRCA1 ovarian carcinoma, drug combinations, stronger effect = higher value
[13] = drug combination toxicity in non-malignant astrocytes – cell-based, BGB or cisplatin IC20 combos, cytotoxicity control for chromothriptic childhood tumor combination screen (AID 1671460); settings: Human astrocytes, viability inhibition, drug combinations, at 0.5 µM, stronger effect = higher value;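 note: cells exposed to compounds for 96 hours before viability readout; 0% = vehicle and 100% = killing control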
[14] = CRL1545 cell growth, single agent and combined, cisplatin and BGB IC20 combos (AID 1671464); settings: CRL1545 osteosarcoma cells, stronger effect = higher value;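 note: cells exposed to compound for 96 hours before readout; 0% = vehicle DMSO and 100% = high DMSO killing control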
[15] = liver-stage malaria parasite load reduction – cell-based, known kinase inhibitor set, luminescence, hepatoma host viability (AID 624392; call rule not given here;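 note: infected cells incubated roughly two days before readout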); settings: Plasmodium liver stage in hepatoma cells, luciferase luminescence, concentration not given here; liver cell % of control: measured here: host liver cell viability; parasite % of control: stronger effect = lower value
[16] = compounds altering viability of human ES cells (AID 493140; call rule not given here;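 note: cells exposed to compounds for four days before counting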); settings: human embryonic stem cell survival screen; stronger effect = higher value
[17] = biological target: NAD(+) hydrolase SARM1 (Homo sapiens) (UniProt Q6SZW1); assay: blocking NAD cleavage by SARM1 SAM-TIR – cell lysate, NAD-Glo luminescence (AID 1508614;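 active = compound whose remaining NAD level is above about 45 nM, limit read from the data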;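 note: higher remaining NAD means stronger inhibition of SARM1 NADase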); settings: SAM-TIR HEK293T lysate NADase, at 1 µM, stronger effect = higher value
[18] = measured here: combination with BGB IC40, at 0.05 µM
[19] = measured here: combination with cisplatin, at 0.5 µM
[20] = measured here: combination with cisplatin, at 5 µM
[21] = measured here: combination with BGB at IC20, at 0.5 µM
[22] = measured here: combination with cisplatin at IC20, at 0.5 µM
[23] = measured here: combo with BGB at IC20, at 0.5 µM
[24] = measured here: combo with cisplatin at IC20, at 0.5 µM
[25] = measured here: inhibition with BGB combination, at 0.05 µM
[26] = measured here: inhibition with cisplatin combination, at 0.05 µM
[27] = BGB combination, concentration series, at 5 µM
[28] = cisplatin combination, concentration series, at 5 µM
[29] = measured here: combo with BGB IC20
[30] = measured here: combo with cisplatin IC20
[31] = measured here: with BGB IC20 combination, at 0.5 µM
[32] = measured here: with cisplatin IC20 combination, at 0.5 µM

Sequence of NAD(+) hydrolase SARM1 (Homo sapiens) (Q6SZW1 whole entry, looked up): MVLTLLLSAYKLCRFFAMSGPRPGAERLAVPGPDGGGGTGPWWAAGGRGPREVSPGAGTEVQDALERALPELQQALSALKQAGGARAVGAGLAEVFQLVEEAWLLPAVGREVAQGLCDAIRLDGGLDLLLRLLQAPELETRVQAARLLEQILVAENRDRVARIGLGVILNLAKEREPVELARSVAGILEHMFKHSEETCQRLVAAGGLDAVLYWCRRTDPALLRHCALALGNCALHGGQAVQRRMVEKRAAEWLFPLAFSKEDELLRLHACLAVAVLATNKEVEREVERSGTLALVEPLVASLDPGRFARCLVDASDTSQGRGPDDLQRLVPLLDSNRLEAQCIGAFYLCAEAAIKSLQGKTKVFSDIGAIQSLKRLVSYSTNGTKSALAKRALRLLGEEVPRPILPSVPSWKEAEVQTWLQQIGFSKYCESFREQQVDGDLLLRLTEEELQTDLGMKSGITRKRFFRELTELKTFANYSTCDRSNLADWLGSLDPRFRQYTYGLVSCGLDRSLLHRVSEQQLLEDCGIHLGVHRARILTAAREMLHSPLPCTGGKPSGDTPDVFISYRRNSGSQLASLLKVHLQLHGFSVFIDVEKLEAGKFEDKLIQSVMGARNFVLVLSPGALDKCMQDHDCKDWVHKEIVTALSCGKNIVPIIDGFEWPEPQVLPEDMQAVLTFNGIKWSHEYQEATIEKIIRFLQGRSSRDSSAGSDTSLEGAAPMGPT

SMILES: CC1(C)CCC2=C(O1)c1ccccc1C(=O)C2=O
- period change [1]: -0.24 h (inactive)
- inhibition [2]: -5% (inactive)
- fluorescence ratio (interference) [3]: 1 (inactive)
- fold fluorescence [4]: 9.76 [at 206.4 µM] (inactive)
- outcome [5]: inactive
- z-score [6]: -1.29 (inactive)
- inhibition ([7]; at 0.5 µM): -13.2% (inactive) and 14.9% (inactive)
- inhibition [7, 18]: -55.4% and -11.7%
- inhibition [7, 19]: -25.3% and 44%
- inhibition [7, 20]: 96.9% and 102%
- inhibition ([8]; at 0.5 µM): -39.7% (inactive) and -32.9% (inactive)
- inhibition [8, 21]: -38.5% and -7.72%
- inhibition [8, 22]: -39.4% and -35%
- inhibition ([9]; at 0.5 µM): -12.2% (inactive) and -9.16% (inactive)
- inhibition [9, 23]: 5.55% and -5.28%
- inhibition [9, 24]: -34.7% and -19.2%
- inhibition ([10]; at 0.5 µM): 12.3% (inactive) and 6.12% (inactive)
- inhibition [10, 25]: -2.17% and 7.32%
- inhibition [10, 26]: -10.2% and -8.62%
- inhibition ([11]; at 0.5 µM): -21.3% (inactive) and -12.9% (inactive)
- inhibition [11, 19]: -28.3% and -6.61%
- inhibition [11, 20]: 89.1% and 88.9%
- inhibition [12, 27]: 128% and 124%
- inhibition ([12]; at 0.5 µM): 0.6% (inactive) and 6.57% (inactive)
- inhibition [12, 28]: 129% and 128%
- inhibition [13]: 16.9% (inactive) and 14.6% (inactive)
- inhibition [13, 29]: 23.9% and 15.8%
- inhibition [13, 30]: 20.7% and 18.1%
- inhibition ([14]; at 0.5 µM): 36.2% (inactive) and 22.6% (inactive)
- inhibition [14, 31]: 33.7% and 14.6%
- inhibition [14, 32]: 36.4% and 26.5%
- inhibition ([14]; single agent, at 0.05 µM): -59.2% and -23.1%
- inhibition ([14]; single agent, at 5 µM): 98.9% and 98.3%

SMILES: COC(=O)c1ccc2c(C(=Nc3ccc(N(C)C(=O)CN4CCN(C)CC4)cc3)c3ccccc3)c(O)[nH]c2c1
- liver cell % of control [15]: 156% and 81.4% and 93.4%
- parasite % of control [15]: 197% (inactive) and 560% (inactive) and 349% (inactive)

SMILES: Cc1ccc(F)c(NC(=O)Nc2ccc(-c3cccc4[nH]nc(N)c34)cc2)c1
- liver cell % of control [15]: 57% and 72.1% and 102%
- parasite % of control [15]: 112% (inactive) and 141% (inactive) and 35.1% (inactive)

SMILES: COc1cc2ncnc(Nc3cccc(Cl)c3)c2cc1OC
- period change [1]: 0.545 h (inactive)
- survival [16]: 138 (inactive)
- inhibition [2]: 0% (inactive)
- fluorescence ratio (interference) [3]: 1 (inactive)
- fold fluorescence [4]: 5.72 [at 142 µM] (inactive)
- outcome [5]: inactive
- z-score [6]: 1.23 (inactive)

SMILES: CC(=O)Oc1cc2c(s1)CCN(C(C(=O)C1CC1)c1ccccc1F)C2 (configuration not stated)
- remaining NAD [17]: 10 nM (inactive)
- z-score [6]: -1.04 (inactive)

SMILES: Nc1ccn([C@@H]2O[C@H](CO)[C@@H](O)C2(F)F)c(=O)n1
- z-score [6]: -1.98 (inactive)

SMILES: CNc1nccc(-c2cccnc2Oc2cc(C(=O)Nc3cccc(C(F)(F)F)c3)ccc2C)n1
- liver cell % of control [15]: 245% and 255% and 102%
- parasite % of control [15]: 0.405% (inactive) and 0.413% (active) and 75.6% (inactive)

SMILES: CC(C)=CCC/C(C)=C/CC/C(C)=C/CSc1ccccc1C(=O)O
- period change [1]: -0.01 h (inactive)

SMILES: NC(=O)c1ccc(I)c([N+](=O)[O-])c1
- inhibition ([7]; at 0.5 µM): -3.89% (inactive) and -33.7% (inactive)
- inhibition [7, 18]: -3.85% and -20%
- inhibition [7, 19]: -8.55% and -54.4%
- inhibition [7, 20]: 14.7% and -8.48%
- inhibition ([8]; at 0.5 µM): -9.77% (inactive) and -68.7% (inactive)
- inhibition [8, 21]: 4.55% and -23.6%
- inhibition [8, 22]: -0.612% and -98.1%
- inhibition ([9]; at 0.5 µM): 2.12% (inactive) and -9.81% (inactive)
- inhibition [9, 23]: 8.1% and -18.5%
- inhibition [9, 24]: 1.77% and -5.96%
- inhibition ([10]; at 0.5 µM): 4.39% (inactive) and -12.6% (inactive)
- inhibition [10, 25]: -4.87% and -28.1%
- inhibition [10, 26]: 4.41% and -26.6%
- inhibition ([11]; at 0.5 µM): -3.62% (inactive) and -27.7% (inactive)
- inhibition [11, 19]: 4.37% and -27.4%
- inhibition [11, 20]: -55.7% and -23.8%
- inhibition [12, 27]: 8.62% and -14.6%
- inhibition ([12]; at 0.5 µM): 3.67% (inactive) and -21.5% (inactive)
- inhibition [12, 28]: 11.7% and -8.59%
- inhibition [13]: 13.4% (inactive) and -16.5% (inactive)
- inhibition [13, 29]: 12.4% and -9.72%
- inhibition [13, 30]: 18.2% and -4.93%
- inhibition ([14]; at 0.5 µM): 3.31% (inactive) and -13.9% (inactive)
- inhibition [14, 31]: -14.5% and -22.9%
- inhibition [14, 32]: 10.2% and -9.34%
- inhibition ([14]; single agent, at 0.05 µM): -40.1% and -19.9%
- inhibition ([14]; single agent, at 5 µM): -12.7% and -3.93%
